Data: PubChem BioAssay (EPA / NIEHS)
Several values for one entry are separate records, joined by “and”; a condition that tells them apart may be missing. Equal values may be shown once. Activity calls are given as the source filed them. How the source made its calls: active means hit-call score of the fitted dose curve at least 0.9, where 1 is the maximum; inactive means score below 0.9.

Key:
[1] = read-out: Plasminogen activator inhibitor-1 (PAI1), SERPINE1 (gene 5054); experiment: BSK_MyoF_PAI1: BioMAP Diversity Plus: MyoF Assay for Plasminogen activator inhibitor-1 (PAI1) Biomarker Activity (AID 2284256); conditions: primary human lung fibroblasts
Method in brief: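 Activity reflects increased PAI-1, determined by ELISA and compared with DMSO, in human lung fibroblasts treated for 24 h.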

[2] = read-out: Interleukin-8 (IL8), CXCL8 (gene 3576); experiment: BSK_MyoF_IL8: BioMAP Diversity Plus: MyoF Assay for Interleukin-8 (IL8) Biomarker Activity (AID 2284261); conditions: primary human lung fibroblasts
Method in brief: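 In this multiplexed primary-cell system, fibroblasts from human lung are treated with chemicals, and IL-8 is detected by ELISA at 24 h, with DMSO serving as the negative reference.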

[3] = read-out: Interleukin-8 (IL8), CXCL8 (gene 3576); experiment: BSK_KF3CT_IL8: BioMAP Diversity Plus: KF3CT Assay for Interleukin-8 (IL8) Biomarker Activity (AID 2284254); conditions: primary human keratinocytes with fibroblasts
Method in brief: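 ELISA detection of IL-8 from a human skin co-culture, keratinocytes with foreskin fibroblasts, at 24 h following chemical exposure, with gain of signal scored against DMSO controls.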

[4] = read-out: Monocyte Chemoattractant Protein-1 (MCP1), CCL2 (gene 6347); experiment: BSK_IMphg_MCP1: BioMAP Diversity Plus: IMphg Assay for Monocyte Chemoattractant Protein-1 (MCP1) Biomarker Activity (AID 2284253); conditions: primary human endothelial cells with macrophages
Method in brief: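 ELISA readout of MCP-1 at 24 hours in IMphg co-cultures of venular endothelial cells and macrophages, normalised to DMSO; parallel cultures stained with sulforhodamine B for overt cytotoxicity.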

[5] = read-out: Macrophage Inflammatory Protein-1 Alpha (MIP1a), CCL3 (gene 6348); experiment: BSK_IMphg_MIP1a: BioMAP Diversity Plus: IMphg Assay for Macrophage Inflammatory Protein-1 Alpha (MIP1a) Biomarker Activity (AID 2284255); conditions: primary human endothelial cells with macrophages
Method in brief: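 MIP-1a protein levels were quantified by ELISA after 24 h treatment of human endothelial cell–macrophage co-cultures, compared with DMSO. Parallel cultures were fixed with TCA and stained with 0.1% SRB to gauge overt cytotoxicity.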

[6] = read-out: CD69, CD69 (gene 969); experiment: BSK_IMphg_CD69: BioMAP Diversity Plus: IMphg Assay for CD69 Biomarker Activity (AID 2284257); conditions: primary human endothelial cells with macrophages
Method in brief: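 Readout is ELISA for CD69 in primary human venular endothelial cell/macrophage co-culture, taken at 24 h post-dosing. SRB staining of parallel cultures gauged overt cytotoxicity; signal increase versus DMSO defined activity.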

[7] = read-out: Eotaxin 3, CCL26 (gene 10344); experiment: BSK_BF4T_Eotaxin3: BioMAP Diversity Plus: BF4T Assay for Eotaxin 3 Biomarker Activity (AID 2284258); conditions: primary human bronchial epithelial cells with fibroblasts
Method in brief: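 ELISA measurement of Eotaxin-3 after 24 h chemical exposure in a bronchial epithelial/dermal fibroblast co-culture, with DMSO as baseline. Parallel SRB staining (0.1% SRB after 10% TCA fixation, 560 nm) flagged overt cytotoxicity.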

[8] = read-out: Monocyte Chemoattractant Protein-1 (MCP1), CCL2 (gene 6347); experiment: BSK_BF4T_MCP1: BioMAP Diversity Plus: BF4T Assay for Monocyte Chemoattractant Protein-1 (MCP1) Biomarker Activity (AID 2284259); conditions: primary human bronchial epithelial cells with fibroblasts
Method in brief: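 MCP-1 ELISA readout taken 24 h after dosing in the BF4T system (bronchial epithelial cells plus dermal fibroblasts). Parallel SRB total-protein staining flagged cytotoxicity; DMSO served as baseline, positive fitting direction.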

[9] = read-out: Intercellular Adhesion Molecule 1 (ICAM1), ICAM1 (gene 3383); experiment: BSK_BF4T_ICAM1: BioMAP Diversity Plus: BF4T Assay for Intercellular Adhesion Molecule 1 (ICAM1) Biomarker Activity (AID 2284260); conditions: primary human bronchial epithelial cells with fibroblasts
Method in brief: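 ICAM-1 levels measured by ELISA after 24 h chemical treatment of bronchial epithelial cell/dermal fibroblast co-cultures, read against DMSO baseline. Overt cytotoxicity checked in parallel cultures by sulforhodamine B staining.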

[10] = read-out: CD90, THY1 (gene 7070); experiment: BSK_BF4T_CD90: BioMAP Diversity Plus: BF4T Assay for CD90 Biomarker Activity (AID 2284262); conditions: primary human bronchial epithelial cells with fibroblasts
Method in brief: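 CD90 levels by ELISA after 24 h treatment of human bronchial epithelial cell/dermal fibroblast cultures, analysed versus DMSO. Overt cytotoxicity checked in parallel cultures by sulforhodamine B staining.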

Measured: AC50

CO[Si](OC)(c1ccccc1)c1ccccc1
active: [1] 30.5 µM
inactive: [2]

CCCCCCOC(=O)c1ccccc1O
inactive: [3]

CC(=O)Nc1ccc(N=Nc2cc(C)ccc2O)cc1
inactive: [1] | [2]

O=S(=O)(OCCOC(F)(F)F)C(F)(F)F
inactive: [4] | [3] | [5] | [1] | [6] | [7] | [8] | [9] | [2] | [10]

CCCCCCC(C)OC(=O)CCCCC(=O)OC(C)CCCCCC (stereo unspecified)
inactive: [1] | [2]

C=CC/C=C/C/C=C/C/C=C/C
active: [1] 0.016 µM
inactive: [2]

CCc1c(Br)c(Br)c(Br)c(Br)c1Br
inactive: [1] | [2]

CC(CCl)OP(=O)(OC(C)CCl)OC(C)CCl (stereo unspecified)
inactive: [1] | [2]

CCCCOCCOCCOC(=O)CCCCC(=O)OCCOCCOCCCC
inactive: [1] | [2]

OCC(F)(F)C(F)(F)C(F)(F)C(F)(F)C(F)(F)C(F)(F)F
inactive: [4] | [3] | [5] | [1] | [6] | [7] | [8] | [9] | [2] | [10]

CCCCCCCOC(=O)c1ccccc1C(=O)OCCCCCCC
inactive: [1] | [2]

O=S(=O)(OCC(F)F)C(F)(F)F
inactive: [4] | [3] | [5] | [1] | [6] | [7] | [8] | [9] | [2] | [10]

FC(F)(F)C(F)(F)CNCC(F)(F)C(F)(F)F
inactive: [4] | [3] | [5] | [1] | [6] | [7] | [8] | [9] | [2] | [10]

C#C[C@]1(O)CC[C@H]2[C@@H]3CCc4cc(OC)ccc4[C@H]3CC[C@@]21C
inactive: [1] | [2]

FC(F)(F)C(F)(F)C(F)(F)C(F)(F)C(F)(F)C(F)(F)C(F)(F)C(F)(F)F
inactive: [4] | [3] | [5] | [1] | [6] | [7] | [8] | [9] | [2] | [10]

O=S(=O)(O)C(F)(F)C(F)(F)C(F)(F)C(F)(F)C(F)(F)C(F)(F)C(F)(F)F
inactive: [4] | [3] | [5] | [1] | [6] | [7] | [8] | [9] | [2] | [10]

Oc1ccc(Nc2ccccc2)cc1
active: [1] 7.66 µM | [2] 3.97 µM

O=C(O)C(F)(OC(F)(F)C(F)(OC(F)(F)C(F)(F)C(F)(F)F)C(F)(F)F)C(F)(F)F (stereo unspecified)
inactive: [4] | [3] | [5] | [1] | [6] | [7] | [8] | [9] | [2] | [10]

O[Si](c1ccccc1)(c1ccccc1)c1ccccc1
active: [1] 20 µM | [2] 8.82 µM

C=CC(=O)OCC(F)(F)C(F)(F)C(F)(F)C(F)(F)COC(=O)C=C
inactive: [5] | [10]
active: [4] 30 µM | [3] 17.3 µM and 18.9 µM | [1] 15.4 µM and 16.7 µM | [6] 30 µM | [7] 21.9 µM and 30 µM | [8] 11.2 µM and 15.5 µM | [9] 9.07 µM and 16.9 µM | [2] 19.5 µM and 13.8 µM

CS(C)(=O)=O
inactive: [1] | [2]

CCN(CC)c1ccc2c(C)cc(=O)oc2c1
inactive: [1] | [2]

O=C(CC(=O)C(F)(F)C(F)(F)F)C(F)(F)F
inactive: [4] | [3] | [5] | [1] | [6] | [7] | [8] | [9] | [2] | [10]

FC(F)(F)C(F)(F)C(F)(F)C(F)(F)C(F)(F)C(F)(F)CC1CO1 (stereo unspecified)
inactive: [4] | [3] | [5] | [1] | [6] | [7] | [8] | [9] | [2] | [10]

C=CC(=O)OCC(F)(F)C(F)(F)C(F)(F)C(F)(F)C(F)(F)C(F)(F)C(F)(F)F
inactive: [4] | [3] | [5] | [1] | [6] | [7] | [8] | [9] | [2] | [10]

Nc1ccc([N+](=O)[O-])cc1O
inactive: [1] | [2]

CCc1ccc(C(c2ccc(CC)cc2)C(Cl)Cl)cc1
active: [1] 31.1 µM | [2] 7.95 µM

CCCCC(CC)COP(=O)(O)OCC(CC)CCCC (stereo unspecified)
inactive: [3]

OCC(F)(F)C(F)(F)C(F)(F)C(F)(F)C(F)(F)C(F)F
inactive: [4] | [3] | [5] | [1] | [6] | [7] | [8] | [9] | [2] | [10]

O=C(O)C(F)(F)C(F)(F)C(F)(F)C(F)(F)F
inactive: [4] | [3] | [5] | [1] | [6] | [7] | [8] | [9] | [2] | [10]

CCCCNc1ccccc1
inactive: [1] | [2]

C=C(C)C(=O)OCCC(F)(F)C(F)(F)C(F)(F)C(F)(F)C(F)(C(F)(F)F)C(F)(F)F
inactive: [4] | [3] | [5] | [1] | [6] | [7] | [8] | [9] | [2] | [10]

CCCCCCCCCCCCCCCC[N+](C)(C)Cc1ccccc1
active: [1] 2.47 µM | [2] 5.84 µM

O=C(O)C(F)(OC(F)(F)C(F)(OC(F)(F)C(F)(OC(F)(F)C(F)(F)C(F)(F)F)C(F)(F)F)C(F)(F)F)C(F)(F)F (stereo unspecified)
inactive: [4] | [3] | [5] | [1] | [6] | [7] | [8] | [9] | [2] | [10]

O=C(O)C(F)(F)C(F)(F)C(F)(F)F
inactive: [4] | [3] | [5] | [1] | [6] | [7] | [8] | [9] | [2] | [10]

C=CC(F)(F)C(F)(F)C(F)(F)C(F)(F)C(F)(F)C(F)(F)C(F)(F)C(F)(F)F
inactive: [4] | [3] | [5] | [1] | [6] | [7] | [8] | [9] | [2] | [10]
